The target in assay [1] is Mitogen-activated protein kinase 3 (Homo sapiens) (UniProt P27361). To be noted: at 1 µM.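 Further: values are mean percent inhibition of MAPK3.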
In assay [2] the target is SRSF protein kinase 3 (Homo sapiens) (UniProt Q9UPE1). To be noted: at 0.1 µM.
Assay [3] has the same target. The conditions noted are these: at 1 µM.
Assay [4] has as its target Mitogen-activated protein kinase 14 (Homo sapiens) (UniProt Q16539). To be noted: at 0.1 µM.
The target is the same in assay [5]. To be noted: at 1 µM.
Assay [6] deals with Mitogen-activated protein kinase 11 (Homo sapiens) (UniProt Q15759). The conditions noted are these: at 0.1 µM.
Assay [7] shares this target. To be noted: at 1 µM.
Assay [8] has as its target T1, Mitogen-activated protein kinase 13 (Homo sapiens) (UniProt O15264).
T1 sequence (whole entry): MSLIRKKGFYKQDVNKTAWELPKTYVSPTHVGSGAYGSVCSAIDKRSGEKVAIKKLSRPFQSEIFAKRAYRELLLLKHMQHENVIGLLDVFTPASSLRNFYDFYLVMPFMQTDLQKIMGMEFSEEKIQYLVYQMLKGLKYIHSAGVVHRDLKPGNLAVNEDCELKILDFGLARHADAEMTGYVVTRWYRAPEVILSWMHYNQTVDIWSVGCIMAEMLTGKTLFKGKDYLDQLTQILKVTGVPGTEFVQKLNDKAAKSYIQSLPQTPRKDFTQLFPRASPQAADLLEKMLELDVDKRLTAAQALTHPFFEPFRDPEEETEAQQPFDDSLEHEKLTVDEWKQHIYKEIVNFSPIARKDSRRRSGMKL
The conditions noted are these: at 0.1 µM.

Assay [9] deals with T1, Mitogen-activated protein kinase 13 (Homo sapiens). The conditions noted are these: at 1 µM.
Assay [10] addresses T2, Mitogen-activated protein kinase 12 (Homo sapiens) (UniProt P53778).
T2 sequence (whole entry): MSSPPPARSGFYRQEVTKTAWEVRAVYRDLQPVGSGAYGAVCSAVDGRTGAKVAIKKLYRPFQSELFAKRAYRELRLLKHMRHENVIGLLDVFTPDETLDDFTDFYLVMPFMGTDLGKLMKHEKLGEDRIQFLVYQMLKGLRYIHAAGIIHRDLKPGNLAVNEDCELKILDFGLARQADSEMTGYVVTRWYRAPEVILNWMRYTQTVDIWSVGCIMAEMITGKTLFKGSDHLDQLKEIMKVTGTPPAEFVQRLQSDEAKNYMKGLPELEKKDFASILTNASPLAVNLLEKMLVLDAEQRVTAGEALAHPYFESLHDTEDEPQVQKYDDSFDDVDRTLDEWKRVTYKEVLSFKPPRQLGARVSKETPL
The conditions noted are these: at 0.1 µM.

The target in assay [11] is T2, Mitogen-activated protein kinase 12 (Homo sapiens). To be noted: at 1 µM.
Assay [12] addresses SRSF protein kinase 1 (Homo sapiens) (UniProt Q96SB4). The conditions noted are these: at 0.1 µM.
Assay [13] has the same target. The conditions noted are these: at 1 µM.
Assay [14] has as its target Phosphatidylinositol 4,5-bisphosphate 3-kinase catalytic subunit alpha isoform (Homo sapiens) (UniProt P42336). To be noted: at 0.1 µM.
Assay [15] shares this target. The conditions noted are these: at 1 µM.
Assay [16] concerns the target T3, Phosphatidylinositol 4,5-bisphosphate 3-kinase catalytic subunit delta isoform (Homo sapiens) (UniProt O00329).
T3 sequence (whole entry): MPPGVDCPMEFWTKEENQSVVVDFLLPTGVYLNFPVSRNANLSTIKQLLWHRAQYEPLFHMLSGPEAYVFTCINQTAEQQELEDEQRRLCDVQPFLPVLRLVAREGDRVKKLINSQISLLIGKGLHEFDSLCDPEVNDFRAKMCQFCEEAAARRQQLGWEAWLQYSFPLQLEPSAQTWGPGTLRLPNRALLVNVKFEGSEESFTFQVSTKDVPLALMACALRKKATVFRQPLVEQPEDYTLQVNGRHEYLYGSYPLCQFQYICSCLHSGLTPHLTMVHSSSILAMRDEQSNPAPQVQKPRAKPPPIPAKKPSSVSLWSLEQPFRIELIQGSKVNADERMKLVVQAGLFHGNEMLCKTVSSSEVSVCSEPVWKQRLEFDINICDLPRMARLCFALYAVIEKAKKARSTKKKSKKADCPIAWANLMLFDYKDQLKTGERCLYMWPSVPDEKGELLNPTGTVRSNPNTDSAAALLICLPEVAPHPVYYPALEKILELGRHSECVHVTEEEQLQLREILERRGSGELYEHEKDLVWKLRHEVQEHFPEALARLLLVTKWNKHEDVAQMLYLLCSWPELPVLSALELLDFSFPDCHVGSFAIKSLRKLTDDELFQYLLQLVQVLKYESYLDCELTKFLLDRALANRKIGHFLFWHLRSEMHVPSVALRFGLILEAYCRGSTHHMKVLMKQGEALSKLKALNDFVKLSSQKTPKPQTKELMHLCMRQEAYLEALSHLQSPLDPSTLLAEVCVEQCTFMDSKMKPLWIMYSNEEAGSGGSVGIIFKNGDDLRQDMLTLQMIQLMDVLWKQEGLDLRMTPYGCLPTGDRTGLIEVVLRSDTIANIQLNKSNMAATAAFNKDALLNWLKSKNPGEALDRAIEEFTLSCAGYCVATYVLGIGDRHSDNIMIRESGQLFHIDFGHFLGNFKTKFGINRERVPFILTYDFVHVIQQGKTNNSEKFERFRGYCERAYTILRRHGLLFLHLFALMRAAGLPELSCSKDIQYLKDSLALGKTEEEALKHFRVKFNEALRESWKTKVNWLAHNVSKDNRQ
The conditions noted are these: at 0.1 µM.

In assay [17] the target is T3, Phosphatidylinositol 4,5-bisphosphate 3-kinase catalytic subunit delta isoform (Homo sapiens). The conditions noted are these: at 1 µM.
In assay [18] the target is Phosphatidylinositol 4-kinase beta (Homo sapiens) (UniProt Q9UBF8). The conditions noted are these: at 0.1 µM.
The target is the same in assay [19]. The conditions noted are these: at 1 µM.
For assay [20], the target named is Sphingosine kinase 1 (Homo sapiens) (UniProt Q9NYA1). The conditions noted are these: at 0.1 µM.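 Further: mean percent inhibition of SPHK1 activity, measured within the GSK PKIS screening panel.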
Chain of Sphingosine kinase 1 (Homo sapiens) (Q9NYA1 whole entry): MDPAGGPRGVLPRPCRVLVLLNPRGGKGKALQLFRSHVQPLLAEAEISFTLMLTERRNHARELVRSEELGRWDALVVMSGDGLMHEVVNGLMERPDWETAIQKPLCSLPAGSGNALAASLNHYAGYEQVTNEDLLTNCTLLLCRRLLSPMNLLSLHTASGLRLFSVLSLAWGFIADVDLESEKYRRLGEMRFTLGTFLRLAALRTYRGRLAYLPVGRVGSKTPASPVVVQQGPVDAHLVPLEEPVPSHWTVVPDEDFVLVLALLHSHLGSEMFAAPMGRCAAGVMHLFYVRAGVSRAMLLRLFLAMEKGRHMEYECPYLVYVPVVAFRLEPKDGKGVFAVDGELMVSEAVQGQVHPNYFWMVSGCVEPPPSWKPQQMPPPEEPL

Chain of Mitogen-activated protein kinase 3 (Homo sapiens) (P27361 whole entry): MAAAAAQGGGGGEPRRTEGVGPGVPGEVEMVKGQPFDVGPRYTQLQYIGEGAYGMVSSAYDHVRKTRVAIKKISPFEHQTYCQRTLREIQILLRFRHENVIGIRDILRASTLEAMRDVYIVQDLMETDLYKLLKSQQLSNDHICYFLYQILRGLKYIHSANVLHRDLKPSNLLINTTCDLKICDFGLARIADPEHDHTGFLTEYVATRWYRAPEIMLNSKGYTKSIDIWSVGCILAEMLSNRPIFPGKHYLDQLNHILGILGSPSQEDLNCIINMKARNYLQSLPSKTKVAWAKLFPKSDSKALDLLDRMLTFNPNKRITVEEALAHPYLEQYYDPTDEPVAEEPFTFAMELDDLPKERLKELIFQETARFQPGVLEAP
Chain of SRSF protein kinase 3 (Homo sapiens) (Q9UPE1 whole entry): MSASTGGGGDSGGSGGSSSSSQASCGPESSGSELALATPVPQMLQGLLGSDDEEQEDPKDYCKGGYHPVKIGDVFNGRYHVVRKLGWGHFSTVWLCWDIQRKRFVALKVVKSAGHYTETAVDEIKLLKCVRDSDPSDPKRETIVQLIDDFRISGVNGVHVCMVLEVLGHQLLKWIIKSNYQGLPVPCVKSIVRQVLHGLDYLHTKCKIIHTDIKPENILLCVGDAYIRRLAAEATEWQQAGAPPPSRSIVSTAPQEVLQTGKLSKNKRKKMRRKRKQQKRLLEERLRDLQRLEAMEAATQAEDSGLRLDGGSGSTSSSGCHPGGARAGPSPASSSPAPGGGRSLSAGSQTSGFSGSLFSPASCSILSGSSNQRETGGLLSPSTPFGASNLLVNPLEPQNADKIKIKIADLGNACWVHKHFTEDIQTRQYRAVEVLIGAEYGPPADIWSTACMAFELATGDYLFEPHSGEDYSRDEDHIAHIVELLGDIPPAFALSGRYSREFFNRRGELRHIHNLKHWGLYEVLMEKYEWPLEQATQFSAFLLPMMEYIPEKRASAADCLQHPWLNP
Chain of SRSF protein kinase 1 (Homo sapiens) (Q96SB4 whole entry): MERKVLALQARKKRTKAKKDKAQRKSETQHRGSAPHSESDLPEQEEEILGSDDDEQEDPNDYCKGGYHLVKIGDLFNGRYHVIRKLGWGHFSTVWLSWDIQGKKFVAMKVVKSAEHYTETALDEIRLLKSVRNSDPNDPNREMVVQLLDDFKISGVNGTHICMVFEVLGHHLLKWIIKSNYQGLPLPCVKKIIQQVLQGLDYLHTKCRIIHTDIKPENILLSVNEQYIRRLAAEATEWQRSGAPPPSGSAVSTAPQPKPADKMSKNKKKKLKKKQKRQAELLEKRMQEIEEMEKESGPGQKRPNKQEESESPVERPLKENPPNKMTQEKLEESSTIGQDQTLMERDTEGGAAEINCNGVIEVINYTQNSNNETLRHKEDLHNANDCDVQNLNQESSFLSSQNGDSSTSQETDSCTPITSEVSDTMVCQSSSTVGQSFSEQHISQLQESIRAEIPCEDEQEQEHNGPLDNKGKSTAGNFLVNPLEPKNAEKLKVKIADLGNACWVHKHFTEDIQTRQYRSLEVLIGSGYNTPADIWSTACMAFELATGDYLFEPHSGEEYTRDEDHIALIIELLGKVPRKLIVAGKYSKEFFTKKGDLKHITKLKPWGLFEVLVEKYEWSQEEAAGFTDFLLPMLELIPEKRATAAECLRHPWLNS
Chain of Phosphatidylinositol 4,5-bisphosphate 3-kinase catalytic subunit alpha isoform (Homo sapiens) (P42336 whole entry, canonical isoform): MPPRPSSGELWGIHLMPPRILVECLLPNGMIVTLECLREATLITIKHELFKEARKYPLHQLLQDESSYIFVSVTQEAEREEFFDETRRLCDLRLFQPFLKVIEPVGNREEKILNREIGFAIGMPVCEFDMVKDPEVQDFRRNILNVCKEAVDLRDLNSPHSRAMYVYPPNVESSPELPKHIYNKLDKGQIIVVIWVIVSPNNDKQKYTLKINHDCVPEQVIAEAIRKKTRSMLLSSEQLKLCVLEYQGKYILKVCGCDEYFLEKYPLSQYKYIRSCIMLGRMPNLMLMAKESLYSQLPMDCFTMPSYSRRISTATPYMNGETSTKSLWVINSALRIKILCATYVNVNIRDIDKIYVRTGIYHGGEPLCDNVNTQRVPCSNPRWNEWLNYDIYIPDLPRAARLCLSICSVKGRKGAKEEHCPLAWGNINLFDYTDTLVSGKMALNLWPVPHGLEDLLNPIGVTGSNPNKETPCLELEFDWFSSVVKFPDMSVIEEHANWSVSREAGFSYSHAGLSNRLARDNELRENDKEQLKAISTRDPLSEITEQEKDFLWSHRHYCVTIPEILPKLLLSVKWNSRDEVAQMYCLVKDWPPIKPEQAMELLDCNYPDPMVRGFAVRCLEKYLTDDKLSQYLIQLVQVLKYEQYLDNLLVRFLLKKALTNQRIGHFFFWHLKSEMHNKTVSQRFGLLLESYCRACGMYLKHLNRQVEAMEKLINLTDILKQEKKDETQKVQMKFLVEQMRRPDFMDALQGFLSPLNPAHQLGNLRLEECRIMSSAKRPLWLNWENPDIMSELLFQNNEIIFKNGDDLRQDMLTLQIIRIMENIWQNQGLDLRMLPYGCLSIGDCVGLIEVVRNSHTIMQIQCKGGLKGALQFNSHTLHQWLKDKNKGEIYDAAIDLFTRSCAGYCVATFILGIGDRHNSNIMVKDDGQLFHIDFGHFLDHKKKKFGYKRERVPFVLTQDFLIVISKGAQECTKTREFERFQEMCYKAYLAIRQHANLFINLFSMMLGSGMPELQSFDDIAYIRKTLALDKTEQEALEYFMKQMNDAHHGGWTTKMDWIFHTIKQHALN
Chain of Phosphatidylinositol 4-kinase beta (Homo sapiens) (Q9UBF8 2-816 limits assumed): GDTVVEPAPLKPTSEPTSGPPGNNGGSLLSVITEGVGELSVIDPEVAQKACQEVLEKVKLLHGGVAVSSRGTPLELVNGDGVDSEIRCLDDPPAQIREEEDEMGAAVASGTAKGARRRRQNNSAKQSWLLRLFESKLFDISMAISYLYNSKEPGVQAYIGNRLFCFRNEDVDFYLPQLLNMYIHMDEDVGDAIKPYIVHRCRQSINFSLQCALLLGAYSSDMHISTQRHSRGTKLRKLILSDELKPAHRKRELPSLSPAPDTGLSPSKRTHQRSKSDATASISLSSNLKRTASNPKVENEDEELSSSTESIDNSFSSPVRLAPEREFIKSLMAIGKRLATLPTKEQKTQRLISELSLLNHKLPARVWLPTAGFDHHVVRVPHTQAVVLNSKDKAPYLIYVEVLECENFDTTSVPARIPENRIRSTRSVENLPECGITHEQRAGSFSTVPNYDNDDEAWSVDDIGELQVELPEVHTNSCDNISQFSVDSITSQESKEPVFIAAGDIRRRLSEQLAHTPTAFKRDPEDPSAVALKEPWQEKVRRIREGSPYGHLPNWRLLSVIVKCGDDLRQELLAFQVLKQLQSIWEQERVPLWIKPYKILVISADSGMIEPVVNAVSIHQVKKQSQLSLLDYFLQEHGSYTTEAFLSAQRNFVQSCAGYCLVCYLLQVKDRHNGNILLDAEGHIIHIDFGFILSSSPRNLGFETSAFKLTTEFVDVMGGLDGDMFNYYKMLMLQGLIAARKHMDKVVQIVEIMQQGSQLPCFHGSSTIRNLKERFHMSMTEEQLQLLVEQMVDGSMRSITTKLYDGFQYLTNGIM
Chain of Mitogen-activated protein kinase 11 (Homo sapiens) (Q15759 whole entry): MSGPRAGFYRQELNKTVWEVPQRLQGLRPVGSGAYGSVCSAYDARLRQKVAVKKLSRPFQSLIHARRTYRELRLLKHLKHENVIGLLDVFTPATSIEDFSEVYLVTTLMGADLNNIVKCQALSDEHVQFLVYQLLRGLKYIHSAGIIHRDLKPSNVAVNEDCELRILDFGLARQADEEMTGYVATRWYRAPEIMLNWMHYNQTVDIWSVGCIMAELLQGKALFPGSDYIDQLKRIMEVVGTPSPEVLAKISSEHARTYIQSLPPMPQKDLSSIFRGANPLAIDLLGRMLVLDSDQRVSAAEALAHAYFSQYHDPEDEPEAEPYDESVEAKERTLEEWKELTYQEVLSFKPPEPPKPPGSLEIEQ
Chain of Mitogen-activated protein kinase 14 (Homo sapiens) (Q16539 whole entry): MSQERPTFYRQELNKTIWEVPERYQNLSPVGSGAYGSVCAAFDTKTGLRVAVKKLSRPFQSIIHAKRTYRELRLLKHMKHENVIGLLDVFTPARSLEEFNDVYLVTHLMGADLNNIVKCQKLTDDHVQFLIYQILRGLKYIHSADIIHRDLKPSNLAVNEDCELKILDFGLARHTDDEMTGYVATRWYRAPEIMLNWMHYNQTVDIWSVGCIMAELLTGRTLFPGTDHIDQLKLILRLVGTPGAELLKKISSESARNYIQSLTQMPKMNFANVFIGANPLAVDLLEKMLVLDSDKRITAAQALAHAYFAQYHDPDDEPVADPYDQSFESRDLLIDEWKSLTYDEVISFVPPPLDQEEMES

As to `Fc1cccc(COc2ccc(Nc3ncnc4sc(-c5ccco5)cc34)cc2Cl)c1`, the inhibition in assay [1] was 4.3%; in assay [2] it was -0.82%; in [3], 1.38%; in [4], 7.31%; in [5], 6.29%; in assay [6] it was 4.57%. Besides, the inhibition in assay [7] is 6.75%; in assay [8], 4.02%; in assay [9], 3.46%; in assay [10], 3.22%; in assay [11], 4.18%; in assay [12], -1.79%. Also, the inhibition in assay [13] was -2.01%; in [14] it was 6.18%; in [15], 17.2%; in [16] it was 2.28%; in assay [17], 12.4%; in [18], -1.28%. Also, the inhibition in assay [19] came to 0.68%; in assay [20] it was 0%.
Turning to `CCN1CCC(CC(=O)Nc2n[nH]c3nnc(-c4cccc(F)c4F)cc23)CC1`, the inhibition in assay [1] was 2.9%; in assay [2], -0.22%; in assay [3], 0.53%; in assay [4], 1.3%; in assay [5] it was 1.76%; in [6], 2.75%. The inhibition in [7] was 4.66%; in assay [8], 1.08%; in [9], 0.01%; in assay [10] it was 1.4%; in assay [11], 1.97%; in assay [12] it was -2.57%. Besides, the inhibition was -3.98% in assay [13]; 3.38% in [14]; 2.58% in [15]; 2.16% in assay [16]; 1.94% in assay [17]; 2.58% in [18]. Also, the inhibition in [19] was -1.91%; in [20], 0.09%.
With `CCn1c(-c2nonc2N)nc2c(C#CC(C)(C)O)ncc(OC3CCNCC3)c21`, the inhibition was 4.59% in assay [1]; 2.87% in assay [2]; -1.64% in [3]; 8.8% in assay [4]; 11.3% in assay [5]; 1.59% in assay [6]. In addition, the inhibition in assay [7] was 7.19%; in assay [8], 1.55%; in assay [9], 2.9%; in assay [10], 2.41%; in assay [11], 3.11%; in [12], -3.24%. The inhibition was -2.54% in [13]; 2.27% in assay [14]; 1.82% in assay [15]; -0.02% in assay [16]; 0.63% in assay [17]; 4.47% in [18]. Moreover, the inhibition is 0.66% in assay [19] and -1.2% in assay [20].
In the case of `COc1ccc(-c2cc3c(N)ncnc3o2)cc1`, the inhibition in assay [1] is -1.51%; in assay [2], -0.13%; in [3], -0.8%; in assay [4] it was -1.46%; in assay [5] it was 0.41%; in assay [6], -1.4%. Further, the inhibition in assay [7] was -0.96%; in [8] it was -2.33%; in assay [9], -2.56%; in assay [10], -1.44%; in assay [11], -1.89%; in [12], -1.58%. In addition, the inhibition is 1.06% in assay [13]; -1.98% in assay [14]; -0.52% in assay [15]; -0.57% in assay [16]; 0.07% in assay [17]; -0.47% in assay [18]. Moreover, the inhibition in [19] is -0.47%; in assay [20], 9.34%.
As to `N#Cc1c(NC(=O)CN2CCOCC2)sc2c1CCCC2`, the inhibition was 6.78% in [1]; -1.65% in assay [2]; 2.65% in assay [3]; 5.67% in assay [4]; 9.2% in assay [5]; 1.86% in [6]. For the same compound, the inhibition in assay [7] is 7.38%; in assay [8], 6%; in [9] it was 5.61%; in assay [10], 3.4%; in assay [11], 3.63%; in [12], -1.48%. Also, the inhibition in assay [13] was found to be 3.81%; in assay [14] it was 3.43%; in assay [15], 3.19%; in assay [16] it was 0.47%; in assay [17] it was 0.45%; in [18], 0.92%. The values for the inhibition in assay [19] and in assay [20] were -0.98% and 0.08%, respectively.
For `COc1ccc2c(-c3ccnc(Nc4cccc(OC(F)(F)F)c4)n3)cnn2n1`, the inhibition in assay [1] is 3.9%; in assay [2], -1.04%; in assay [3], 2.71%; in assay [4], 2.92%; in assay [5] it was 8.4%; in [6] it was 0.17%. Also, the inhibition was 5.04% in assay [7]; -1.73% in [8]; 7.58% in assay [9]; 1.78% in [10]; 2.47% in assay [11]; -0.39% in assay [12]. In addition, the inhibition in [13] turned out to be 3.84%; in assay [14], 2.57%; in assay [15], 6.99%; in assay [16], 0.71%; in [17], 5.67%; in assay [18] it was 0.16%. Further, the results for the inhibition in [19] and in assay [20] were 2.84% and 0%, respectively.
As to `COc1cc2c(cc1Nc1nc(Nc3ccsc3C(N)=O)c3cc[nH]c3n1)N(C(=O)CN(C)C)CCC2(C)C`, the inhibition in assay [1] is 3.62%; in assay [2], 0.09%; in assay [3] it was 3.51%; in assay [4] it was 4.03%; in [5] it was 10.7%; in assay [6] it was 5.19%. Also, the inhibition is 8.81% in [7]; 2.03% in assay [8]; 9.12% in assay [9]; 1.64% in [10]; 4.23% in assay [11]; -1.82% in [12]. Moreover, the inhibition in assay [13] was 15.8%; in assay [14], 4.65%; in assay [15] it was 5.27%; in assay [16] it was 2.82%; in assay [17], 13.9%; in [18], -0.32%. For the same compound, the inhibition in assay [19] was -1.38%; in assay [20], 3.22%.
In the case of `Nc1nc(-c2ccc(F)cc2)c(-c2ccc3ncccc3n2)s1`, the inhibition was 3.86% in [1]; -0.15% in assay [2]; 2.22% in assay [3]; 23.6% in assay [4]; 76.4% in assay [5]; 7.76% in [6]. The inhibition in [7] is 33.1%; in assay [8], 5.53%; in assay [9], 5.76%; in assay [10], 1.26%; in [11], 2.9%; in [12], -1.42%. In addition, the inhibition in assay [13] was found to be 1.42%; in assay [14] it was 7.33%; in assay [15], 20.4%; in assay [16] it was 7.18%; in [17], 32.8%; in assay [18] it was 8.12%. Moreover, the inhibition in assay [19] is 7.23%; in [20], 0.08%.

The values are drawn from ChEMBL document CHEMBL1961873, “Compounds: GSK PKIS; Assays: Nanosyn kinase panel” (2012).
